Shown are actives, neighbours in structure and some others; about 1.9% of the full set was active somewhere.
Neddylation inh: inhibitors of cullin neddylation, primary screen, biochemical, TR-FRET, uHTS, NAE and Ubc12 | 360,000 compounds, 0.58% hits | NEDD8-conjugating enzyme Ubc12 (Homo sapiens) + NEDD8-activating enzyme E1 regulatory … | inhibition, % at 25 µM | AID 651699, 2012; in the data active = inhibition above about 36%
Target sequence (P61081 whole entry, looked up): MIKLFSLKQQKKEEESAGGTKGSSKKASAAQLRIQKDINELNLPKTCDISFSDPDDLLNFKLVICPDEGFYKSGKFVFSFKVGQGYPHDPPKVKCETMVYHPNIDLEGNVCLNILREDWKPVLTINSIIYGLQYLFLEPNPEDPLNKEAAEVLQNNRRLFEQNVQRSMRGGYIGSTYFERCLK
Target sequence (Q13564 whole entry, looked up): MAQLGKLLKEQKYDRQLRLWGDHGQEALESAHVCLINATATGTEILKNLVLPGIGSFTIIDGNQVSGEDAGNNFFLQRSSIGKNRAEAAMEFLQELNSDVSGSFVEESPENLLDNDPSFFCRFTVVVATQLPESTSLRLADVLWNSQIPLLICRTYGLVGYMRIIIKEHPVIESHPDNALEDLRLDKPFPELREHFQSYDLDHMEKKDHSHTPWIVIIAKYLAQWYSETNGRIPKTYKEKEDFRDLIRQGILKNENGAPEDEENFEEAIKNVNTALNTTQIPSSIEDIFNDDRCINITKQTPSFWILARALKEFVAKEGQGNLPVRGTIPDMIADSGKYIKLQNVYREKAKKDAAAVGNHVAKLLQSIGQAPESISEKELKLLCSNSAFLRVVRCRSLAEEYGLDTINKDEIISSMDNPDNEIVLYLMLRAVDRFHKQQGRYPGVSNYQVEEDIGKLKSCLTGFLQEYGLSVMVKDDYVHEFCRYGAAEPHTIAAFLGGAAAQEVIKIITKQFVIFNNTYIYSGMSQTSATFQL
dFosB activator: activators of delta FosB homodimer, primary screen, biochemical, fluorescence polarization, TAMRA-CDK5 oligo, single point; Protein FosB (Mus musculus), P13346; purified delta FosB; percent of positive-control signal above neutral wells; activation, % at 25 µM; 340,000 compounds, 0.99% hits; AID 493131, 2011;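 active = mean activation above about 17%, with every replicate also reaching it, limit read from the data, passing the limit was not always enough; inconclusive = only one of the two conditions met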
INS-1E GSIS act: GLuc luminescence reporter in INS-1E cells, primary screen for activators of glucose-dependent secretion of insulin | INS-1E GLuc reporter insulin secretion, 2-3 h | activation, % at 16.6 µM | 370,000 compounds, 0.61% hits;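 active = lowest replicate activation of at least 40%, so every replicate reaches that level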;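 also: 0% = median of neutral control wells and 100% = median of IBMX positive control wells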
Vif imaging: HIV Vif self-association inhibitors, primary screen, imaging, HEK293T, single point; HEK293T cells, Vif self-association by quenched fluorescence, 24 h; inhibition, % at 7.49 µM; 340,000 compounds, 0.35% hits; in the data active = inhibition above about 50%, passing the limit was not always enough; inconclusive = no clear call, values can overlap the other calls; inactive = below about 31%
Bfl-1 A1 inh: caspase 3/7 activation in MEF A1-2A-BIM cells, primary screen, A1 inhibitor project, cell-based, luminescence, HTS | Caspase-Glo 3/7 luminescence, 3 h; percent of clofoctol response, vehicle zero | caspase activation, % (test concentration not listed) | 330,000 compounds, 0.066% hits;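 active = over half of replicate activation scores above 10%, or exactly half above 10 with the replicate mean above 10; inconclusive = replicate mean below 10 yet half the replicates above 10; inactive = over half of replicates below 10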
Numbers without * were called inactive; ? = inconclusive; nt = no result given.

SMILES	Neddylation inh	dFosB activator	INS-1E GSIS act	Vif imaging	Bfl-1 A1 inh
c1cc2c3c(cccc3c1)C(N1CCOCC1)=N2	20.1	14.6	14.0	nt	-0.4
COc1ccc(NC(=O)c2sc3nc(-c4cccnc4)ccc3c2N)cc1	38.8	-13.7	12.5	92.1*	0.1
COc1cc(NC(=O)COc2ccccc2[N+](=O)[O-])ccc1NC(=O)c1cccs1	-1.6	5.4	-6.6	52.8*	nt
Cc1ccc(S(=O)(=O)Nc2cccc3c2O[C@H](CN(C)Cc2ccc4c(c2)OCO4)[C@H](C)CN([C@H](C)CO)C3=O)cc1	nt	nt	-3.0	nt	nt
Fc1cccc(Cc2c(-c3ccco3)nc3ccc(Br)cn23)c1	-496.5	nt	76.3	nt	nt
CSc1ccccc1C(=O)OCC(=O)Nc1cccnc1Cl	-0.2	0.4	43.4*	?	-0.1
COc1ccc(C2NCCc3c2[nH]c2ccccc32)cc1CN1CCc2cc(OC)c(OC)cc2C1C (stereo unspecified)	-1.4	63.3*	nt	-6.8	nt
COc1ccc(/C=N/NC(=O)c2cc(OC)c(OC)c(OC)c2)cc1CN1CCc2cc(OC)c(OC)cc2C1C (stereo unspecified)	10.1	-13.4	-22.4	-1.6	-0.3
Cc1nn(Cc2ccccc2)c(C)c1NC(=O)CSc1nc(C2CC2)nc2c1cnn2-c1ccccc1	1.0	1.5	nt	nt	0.6
CCCCn1c(=O)[nH]c(=O)c2c1nc(Cn1ncc(Cl)c(Cl)c1=O)n2CCC	-247.9	-10.7	111.4	1.7	6.8*
C[C@H]1CN([C@@H](C)CO)C(=O)c2cc(N(C)C)ccc2O[C@@H]1CN(C)C(=O)NC1CCCCC1	nt	nt	17.5	nt	nt
CN(c1ncnc(N)c1[N+](=O)[O-])C1CCCCC1	-22.0	3.0	41.4*	-21.5	-1.3
C[C@H](CO)N1C[C@H](C)[C@H](CN(C)Cc2ccccc2)Oc2ncc(-c3ccc(F)cc3)cc2C1=O	nt	nt	-16.1	nt	nt
COC(=O)c1ccc(OCC2c3cc(OC)c(OC)cc3CCN2C(=O)c2ccco2)cc1 (stereo unspecified)	1.8	-12.2	2.4	69.2*	-0.9
CCSc1nnc(NC(=O)c2csc3c2CCCC3)s1	-65.5	-14.4	119.5*	-7.3	-0.5
CNC[C@H]1Oc2ccc(N(C)C)cc2CC(=O)N(C)C[C@@H]1C	nt	nt	7.4	nt	nt
O=C(Cn1cnc([N+](=O)[O-])c1)Nc1ccc(Cl)cc1Cl	-4.6	nt	1.4	64.4*	nt
O=C(O)CCCC(=O)N1CCN(c2nc(-c3ccccc3)c3ccccc3n2)CC1	nt	1.4	61.3*	-0.7	0.7
CO[C@H]1CN(C)C(=O)c2ccc(NC(=O)c3ccccc3)cc2OC[C@@H](C)N(C(=O)CN(C)C)C[C@@H]1C	nt	nt	-2.8	nt	nt
Cc1cc(C)cc(NC(=O)/C=C/c2ccc([N+](=O)[O-])s2)c1	16.2	-9.0	-11.1	96.5*	-0.5
O=C(C[C@H]1CC[C@H]2NC[C@H](O)COC[C@@H]2O1)Nc1ccccc1	nt	nt	0.3	nt	nt
COc1cccc(-c2nc(NCc3ccco3)c3ccccc3n2)c1O	-2.7	1.6	75.6*	-12.1	-0.2
O=C(CSc1nnc(-c2ccncc2)s1)Nc1ccc(Cl)c(C(=O)O)c1	-13.6	-3.7	-5.2	54.1*	-0.8
C[C@@H]1CN([C@H](C)CO)C(=O)Cc2cc(NC(=O)CCCN(C)C)ccc2O[C@H]1CN(C)Cc1ccc(-c2ccccc2)cc1	nt	nt	72.4*	nt	nt
O=C(Nc1ccc(F)cc1)C1CC(=O)n2c(nc3ccccc32)N1 (stereo unspecified)	-0.3	3.9	6.8	-2.2	0.8
SMILES	Neddylation inh	dFosB activator	INS-1E GSIS act	Vif imaging	Bfl-1 A1 inh
COc1ccc(C(=O)COC(=O)CN2C(=O)c3ccccc3C2=O)c(OC)c1	-67.6	19.3*	15.0	-0.1	-0.1
Cc1cccc(NC(=O)/C(C#N)=C/c2cn(CC(=O)NCc3ccco3)c3ccccc23)c1	nt	-0.6	2.1	-2.6	52.6*
CCCN1C[C@@H](C)[C@H](OC)CN(C)C(=O)c2ccc(NC(=O)c3ccc(F)cc3)cc2OC[C@@H]1C	nt	nt	-12.0	nt	nt
Cc1ccccc1S(=O)(=O)N1C[C@H](O)COC[C@@H]2O[C@@H](CC(=O)NCc3ccccc3Cl)CC[C@H]21	nt	nt	-12.5	nt	nt
Nc1cc(S(=O)(=O)O)cc2ccc(S(=O)(=O)O)cc12	44.3*	-3.2	nt	4.4	nt
O=[N+]([O-])c1cc(S(=O)(=O)Nc2ccc(Cl)cc2)ccc1N/N=C/c1ccncc1	0.3	7.7	-2.0	67.4*	0.4
Cc1cc(/C=N/NC(=O)c2cccs2)c(C)n1-c1ccccc1	40.0*	-7.9	nt	-6.0	-3.5
O=C(c1ccccc1)C1OC1C(=O)c1ccccc1 (stereo unspecified)	0.4	2.5	-7.7	72.9*	nt
Cc1ccc(N/C=C/c2onc(C)c2[N+](=O)[O-])cc1	-27.7	-4.3	-19.2	-2.1	-6.0
Nc1c(C(=O)Nc2ccccc2)sc2nc(-c3cccnc3)ccc12	nt	nt	17.3	nt	-0.9
COc1ccccc1S(=O)(=O)N[C@@H]1CC[C@H](CC(=O)NCc2cc(F)cc(F)c2)O[C@@H]1CO	nt	nt	3.4	nt	nt
COc1ccc(OC)c(NC(=O)Nc2c(O)ccc3ccccc23)c1	5.7	-3.6	nt	-4.7	0.7
O=C(CCN1CCCCC1)NCC[C@@H]1CC[C@@H](NS(=O)(=O)c2cccc(F)c2)[C@H](CO)O1	nt	nt	8.3	nt	nt
Cc1cccc(NC(=O)c2ccc(OCc3c(C)noc3C)cc2)c1C	6.0	-0.3	136.6*	-10.9	2.0
OCCN1CCN(c2nc(-c3ccccc3)nc3c2oc2ccccc23)CC1	25.5	0.6	nt	65.6*	?
Cc1cc(C)c2c(N)c(C(=O)c3ccc(Cl)cc3)sc2n1	31.0	5.0	1.7	0.3	0.2
Fc1ccccc1-c1nnc2ccc3ccccc3n12	21.9	-2.1	53.2*	-1.4	0.3
O=C(N/N=C/c1cccnc1)c1ccc(NC(=O)c2cccc(Cl)c2)cc1	15.0	45.5*	3.6	15.5	0.2
Cc1ccc(C(=O)Nc2sc3c(c2C(=O)O)CCCC3)o1	50.7*	-3.8	-10.4	11.5	-0.2
Cc1ccc(S(=O)(=O)N(C)C[C@H]2OCCCC[C@H](C)Oc3ccc(NS(C)(=O)=O)cc3C(=O)N([C@H](C)CO)C[C@@H]2C)cc1	nt	nt	2.8	nt	nt
Cc1ccc(S(=O)(=O)N2CCN(CC(=O)Nc3ccc([N+](=O)[O-])cc3)CC2)cc1C	-14.6	-8.1	-31.9	0.2	0.3
CO[C@H]1CN(C)C(=O)c2cc(NC(=O)C3CCC3)ccc2OC[C@@H](C)N(Cc2ccc(F)cc2)C[C@@H]1C	nt	nt	-20.5	nt	nt
CCN1CCN(C(CNS(=O)(=O)c2ccc(C)cc2)c2cccnc2)CC1 (stereo unspecified)	4.3	-5.5	9.4	53.2*	1.1
Cc1ccnc(N/C=C(\C#N)c2nc(-c3cccc(Br)c3)cs2)c1	15.8	-11.4	nt	91.1*	0.2
Cc1cccc(NC(=S)N/N=C/c2cccn2Cc2ccc(F)cc2)c1	51.1*	-0.1	-2.5	-6.5	-0.1

Assay outcomes deposited in PubChem BioAssay by several laboratories.
